{"source": "ChEMBL document CHEMBL1857833", "about": "“Screening and optimization of specific chemical series against human African Trypanosomiasis (HAT)”", "note": "“And” between values parts separate entries of the source, which are not always exact repeats. Equal values may be shown once. About 390 (8.9%) of roughly 4,400 compounds showed an effect of 50% or more. Many of the other results were omitted from the sample, so strong results are more common in it than they were."}
{"test_system": "Trypanosoma brucei", "assay": "DNDI: Inhibition of Human African Trypanosomiasis, SBRI 427, in vitro at 2 ug.mL-1", "type": "functional"}
{"compound": "CCCCN(C)Cc1coc(-c2cccs2)n1", "% inhibition": "15%"}
{"compound": "CCOc1ccccc1-c1nc(CN(C)C2CCCCC2)co1", "% inhibition": "13%"}
{"compound": "CCC(CC)N/C(=N\\O)c1cccnc1Oc1ccccc1F", "% inhibition": "96%"}
{"compound": "Fc1cccc(-c2nc(CNCc3ccc(OC(F)(F)F)cc3)co2)c1", "% inhibition": "7%"}
{"compound": "CCOc1ccccc1CN/C(=N\\O)c1cccnc1Oc1ccccc1SC", "% inhibition": "100%"}
{"compound": "Cc1ccc(Oc2nc(C)ccc2/C(=N/O)NCc2cc(F)cc(F)c2)c(C)c1", "% inhibition": "6%"}
{"compound": "Cc1cccc(N2CCN(Cc3coc(-c4ccc(OC(F)(F)F)cc4)n3)CC2)c1C", "% inhibition": "-7%"}
{"compound": "COc1cc(C)ccc1Oc1nc(C)ccc1/C(=N/O)NCc1cc(C)cc(C)c1", "% inhibition": "98%"}
{"compound": "O/N=C(\\NCc1cc(F)ccc1F)c1ccc(Oc2ccc3ccccc3c2)nc1", "% inhibition": "31%"}
{"compound": "CCOc1ccccc1CN/C(=N\\O)c1ccc(C)nc1Oc1ccc(SC)c(C)c1", "% inhibition": "-24%"}
{"compound": "O/N=C(\\NC1CCc2ccccc21)c1ccc(Oc2ccc3oc4ccccc4c3c2)nc1", "note": "(configuration not stated)", "% inhibition": "19%"}
{"compound": "CCOc1ccccc1-c1nc(CN[C@H](C)c2ccc(C)cc2)co1", "% inhibition": "10%"}
{"compound": "COc1ccc(-c2nc(CN3CCN(C(=O)C4CCCO4)CC3)co2)cc1", "note": "(configuration not stated)", "% inhibition": "9%"}
{"compound": "Cc1ccc(C)c(N2CCN(Cc3coc(-c4ccc(F)cc4)n3)CC2)c1", "% inhibition": "-12%"}
{"compound": "CCCN(CC1CC1)/C(=N\\O)c1cccnc1Oc1ccccc1SC", "% inhibition": "30%"}
{"compound": "CN(Cc1cccnc1)/C(=N\\O)c1ccc(Oc2cc(Cl)ccc2Cl)nc1", "% inhibition": "-14%"}
{"compound": "Cc1ccc(/C(=N/O)Nc2ccc(C(C)C)cc2)c(Oc2cc(Cl)ccc2Cl)n1", "% inhibition": "14%"}
{"compound": "FC(F)(F)c1ccc(-c2nc(CN3CCN(C(c4ccccc4)c4ccccc4)CC3)co2)cc1", "% inhibition": "-3%"}
{"compound": "FC(F)(F)Oc1ccc(-c2nc(CNCc3ccccc3OC(F)(F)F)co2)cc1", "% inhibition": "-17%"}
{"compound": "Cc1ccc(-c2nc(CNC[C@@H]3CC[C@H]4C[C@@H]3C4(C)C)co2)cc1", "% inhibition": "99%"}
{"compound": "O/N=C(/c1ccc(Oc2cccc3c2CCCC3)nc1)N1CCCCC1", "% inhibition": "31%"}
{"compound": "CN(Cc1coc(-c2cccc(F)c2)n1)Cc1cccc2ccccc12", "% inhibition": "-3%"}
{"compound": "Cc1cccc(Oc2ncccc2/C(=N/O)N2CC(C)CC(C)C2)c1C", "note": "(configuration not stated)", "% inhibition": "1%"}
{"compound": "Fc1ccc(-c2nc(CNCCN3CCCCC3)co2)cc1", "% inhibition": "-17%"}
{"compound": "O/N=C(\\NC1CCC1)c1cccnc1OCC1CCCCC1", "% inhibition": "99%"}
{"compound": "CC1CCC(N/C(=N\\O)c2cccnc2Oc2ccc(F)cc2Cl)CC1", "note": "(configuration not stated)", "% inhibition": "95%"}
{"compound": "Cc1ccc(/C(=N/O)N2Cc3ccccc3C2)c(Oc2cccc(C(C)C)c2)n1", "% inhibition": "0%"}
{"compound": "CCOc1ccc(-c2nc(CNC(CC)c3ccccc3)co2)cc1", "note": "(configuration not stated)", "% inhibition": "1% and -14%"}
{"compound": "Cc1ccc(/C(=N/O)NCc2ccccc2)c(Oc2cccc(F)c2)n1", "% inhibition": "13%"}
{"compound": "O/N=C(/c1ccc(Oc2ccc(-n3ccnc3)cc2)nc1)N1CC=CC1", "% inhibition": "16%"}
{"compound": "Cc1ccccc1-c1nc(CN(CCN(C)C)Cc2ccccc2)co1", "% inhibition": "54%"}
{"compound": "CCCC(C)NCc1coc(-c2ccc(F)cc2)n1", "note": "(configuration not stated)", "% inhibition": "-16%"}
